# M1 antag – human CHRM1 antagonism. P11229. CHO-K1 hM1, Fluo-8 calcium fluorescence, ACh EC80 antagonist. inhibition, % at 3 µM. actives 1.3% (n = 360,000). AID 588852;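 active = percent inhibition above its own plate's cutoff, namely the mean of that plate's compound wells plus 3 SD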;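 also: peak over basal fluorescence ratio during 140 s after agonist addition; 0% = ACh EC80 plus DMSO and 100% = DMSO alone without agonist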
# Target sequence (P11229 whole entry, looked up): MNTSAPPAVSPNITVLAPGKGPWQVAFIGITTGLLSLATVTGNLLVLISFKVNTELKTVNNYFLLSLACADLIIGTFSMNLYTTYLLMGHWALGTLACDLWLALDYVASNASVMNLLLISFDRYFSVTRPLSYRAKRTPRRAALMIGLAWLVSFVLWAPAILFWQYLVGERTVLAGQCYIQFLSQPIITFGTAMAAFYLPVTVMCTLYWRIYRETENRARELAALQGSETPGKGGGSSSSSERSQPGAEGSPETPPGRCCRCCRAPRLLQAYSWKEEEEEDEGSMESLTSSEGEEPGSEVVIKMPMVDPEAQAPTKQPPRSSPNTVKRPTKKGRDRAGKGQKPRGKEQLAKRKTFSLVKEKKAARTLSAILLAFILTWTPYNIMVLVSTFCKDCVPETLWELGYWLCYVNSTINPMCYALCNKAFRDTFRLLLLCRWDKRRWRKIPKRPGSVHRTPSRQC
# CHRM1 PAM – positive allosteric modulators of human M1 muscarinic receptor; P11229; CHO-K1 hM1, Fluo-8 calcium fluorescence, ACh EC20; 0% = ACh EC20, 100% = maximal ACh; activation, % at 3 µM; actives 0.088% (n = 360,000); AID 588819; in the data active = activation above about 19%, passing the limit was not always enough
# CHO-K1 Ca antag – nonselective inhibitor or artifact in parental CHO-K1 cells. ATP-induced calcium, Fluo-8 fluorescence. inhibition, % at 3 µM. actives 0.6% (n = 360,000);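 active = inhibition above a per-plate cutoff, the plate's mean sample inhibition plus 3 SD, cut at about 24% in these data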;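 also: 0% = DMSO plus EC80 ATP and 100% = DMSO alone without ATP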
# CHO-K1 Ca ag – nonselective activator or artifact in parental CHO-K1 cells. Fluo-8 calcium fluorescence; scaled to maximal ATP response, vehicle zero. activation, % at 3 µM. actives 0.48% (n = 360,000). AID 602248; in the data active = activation above about 15%;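 also: untransfected CHO-K1 host cells lacking M1 receptor as counterscreen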
# M1 PAM parental – counter-screen for M1 PAMs: effect in parental CHO-K1 cells; ATP EC20, Fluo-8 calcium fluorescence; 0% at ATP EC20, 100% at ATP max; activation, % at 3 µM; actives 0.02% (n = 360,000); AID 602247;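 active = activation above the run cutoff, the mean activation of all test compounds plus 3 SD, cut at about 40% in these data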;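 also: peak over basal fluorescence ratio in a 140 s read after ATP addition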
# CHRM1 agonist – agonists of human M1 muscarinic receptor; P11229; CHO-K1 hM1, Fluo-8 calcium fluorescence, agonist mode; 0% DMSO, 100% acetylcholine EC100; activation, % at 3 µM; actives 0.33% (n = 360,000);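 active = activation above the run's mean compound activation plus 3 SD, cut at about 16% in these data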;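 also: peak over basal fluorescence ratio within a 140 s kinetic read after compound addition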
# Starred values were filed as active, the others as inactive. Rows were chosen to be rich in hits. Some 2.4% of all compounds tested hit in one or more screens of this group.
SMILES,M1 antag,CHRM1 PAM,CHO-K1 Ca antag,CHO-K1 Ca ag,M1 PAM parental,CHRM1 agonist
C#Cc1cccc(Nc2nc(NCCOC)nc3ccsc23)c1,22,-22,0,11,-2,2
CC(C)C[C@H]1CN=C(N(C)C)N1CCc1cccc(F)c1,6,-4,-15,0,-12,-13
O=C(Nc1cc(Cl)cc(Cl)c1)Nc1cnccn1,26,-8,30*,1,-28,2
CCN(C[C@H]1N[C@@](Cc2ccccc2)(C(=O)OC)[C@H]2C(=O)N(Cc3ccccc3)C(=O)[C@@H]12)C(=O)Nc1ccc(C(F)(F)F)cc1,22,-13,31*,7,-15,4
Cc1ccccc1Cn1nc(C)c(NC(=O)c2cc(CC(C)C)on2)c1C,1,-4,-6,5,8,-5
O=C(Nc1ccc2c(c1)OCO2)c1ccc2sc([C@H]3C[C@H](O)[C@@H](CO)O3)nc2c1,-24,28*,-4,0,12,3
COc1ccc(Nc2nc(N)nc(CSC(=S)N3CCCCC3C)n2)cc1 (stereo not given),8,-1,7,22*,3,1
O=C(CSc1nc(C(F)(F)F)cc(=O)[nH]1)Nc1cccc2ccccc12,-29,24*,-5,0,11,3
O=S(=O)(Cc1ccccc1)C(CCCc1ccccc1)S(=O)(=O)Cc1ccccc1,11,-3,-19,1,24,0
Cc1ccc(NC(=O)C2(C)CCN2C(=O)Cc2ccc(-c3ccccc3)cc2)cc1 (stereo not given),20,-15,5,8,13,19*
Oc1ccc(-c2cnc3c(Nc4cccc(OC(F)(F)C(F)F)c4)nccn23)cc1,0,-1,1,1,-4,1
CC(C)(C)OC(=O)N1CCCC(C(=O)Nc2cccc(C(=O)NCCc3ccccc3)c2)C1 (stereo not given),-5,2,-9,8,14,9
COc1ccc(CCC(=O)NNC(=O)Cn2nc(C)cc2C)cc1,-3,8,-1,1,6,0
COCCNC(=O)CCC(=O)NNc1nc2ccccc2c2nc(-c3ccccc3)nn12,-12,11,-4,1,21,-7
C/C(=N\NC(=O)Cc1ccc(Cl)c(Cl)c1)c1cccnc1,-5,2,44*,0,7,-3
Cc1cccc(-n2nnnc2SCn2nnc3ccccc3c2=O)c1,10,-8,27*,2,-6,-2
CCN(CC)CCNC(=O)c1ccc(NC(C)=O)cc1,-18,-1,-1,1,11,-2
C=CCc1ccccc1OCC(O)CN1CCN(C(=O)OCC)CC1 (stereo not given),28,-21,-10,3,22,43*
O=C(NCc1ccc2c(c1)OCO2)c1nc(Cn2cc(Br)cn2)no1,8,-4,11,0,7,-2
O=C(CSc1nc2[nH]ncc2c(=O)[nH]1)N1CCCCC1,-5,6,5,0,-8,3
CCOC(=O)Cn1c(COc2ccccc2OC)[n+](C)c2ccccc21,6,-3,1,0,-7,-9
Clc1ccccc1OCCN1CCC(Cc2ccccc2)CC1,30*,-14,-18,4,24,-3
CCOC(=O)c1c(C)nc2c(c1-c1cc(OC)ccc1OC)C(=O)c1ccccc1-2,-16,13,-4,0,11,-4
Cc1c(C(=O)N/N=C/c2ccncc2)no[n+]1[O-],-9,2,-17,0,15,-4
COC(=O)c1ccc(/C=C/c2c(-c3ccsc3)sc3ccccc23)cc1,40*,-14,-11,0,-11,-7
SMILES,M1 antag,CHRM1 PAM,CHO-K1 Ca antag,CHO-K1 Ca ag,M1 PAM parental,CHRM1 agonist
O=C(Nc1cccc(/C=C/c2ccccn2)c1)c1ccc(-n2cncn2)cc1,31*,-15,0,6,1,3
CC(=O)N1CCc2cc(S(=O)(=O)NC3CCCc4ccccc43)ccc21 (stereo not given),23,-10,34*,5,-8,3
COc1cc(CNCc2ccccn2)ccc1OCc1ccc(Cl)cc1Cl,22,-6,25*,0,3,-5
CCCCN1C2=NC(c3ccccc3)CN2c2ccccc21 (stereo not given),40*,-16,-8,4,11,-4
CCc1nc2ccc(C(=O)N3CCCC(C(N)=O)C3)cn2c1N(C)Cc1ccc(OC)cc1 (stereo not given),39*,-24,3,0,2,-10
COc1ccc(C(=O)NC(=S)NNC(=O)c2c(-c3ccccc3)noc2C)cc1OC,-1,0,-7,15,-6,16
C[C@@H]1CN([C@H](C)CO)C(=O)CCCn2cc(nn2)CO[C@H]1CN(C)S(=O)(=O)c1ccc(F)cc1,-14,14,26*,0,7,0
Cn1c(=O)c2c(nc(SCC(=O)N3CCc4ccccc4C3)n2C)n(C)c1=O,-5,17,8,0,-11,16*
CC(=O)Nc1ccc(C(=O)COC(=O)C2CCCCC2)c(F)c1,-3,4,-9,4,2,4
COc1ccccc1N(C)S(=O)(=O)c1ccc(C)c(C(=O)Nc2nccs2)c1,7,-3,-2,3,17,-4
Cc1c(NC(=S)NC(=O)c2ccccc2Cl)c(=O)n(-c2ccccc2)n1C,-3,29*,-3,0,9,-5
Cc1cc(C)nc(/N=C(\N)Nc2ccc(CC(=O)OC(C)C)cc2)n1,59*,-30,45*,37*,-31,15
CCCCCCCCS(=O)C1CCS(=O)(=O)C1 (stereo not given),-6,4,-3,0,3,-3
O=C(Nc1ccc(Nc2ccccc2)cc1)c1ccc(Cl)c([N+](=O)[O-])c1,32*,-16,11,6,-13,-1
N#CC1=C2SCN(Cc3ccccc3)CN2C(=O)CC1c1cccs1 (stereo not given),-2,-3,27*,1,1,-6
O=C(Cn1cc(C(=O)C(=O)N2CCOCC2)c2ccccc21)Nc1cccc(C(F)(F)F)c1,1,-1,0,1,1,0
CCOC(=O)C1CCCN(C(=O)/C=C/c2cc(OC)c(OC)c(OC)c2)C1 (stereo not given),5,-6,18,1,-9,24*
O=C(NCC(c1ccco1)N1CCc2ccccc21)c1cccc([N+](=O)[O-])c1 (stereo not given),0,-1,1,0,21,-7
OC[C@@H]1CN(Cc2ccc(-c3ccccc3)cc2)C[C@H](n2cnc3c(NC4CCC4)ncnc32)O1,34*,-16,23,11,-11,1
